Measured values reported in PubChem BioAssay AID463173 (ICCB-Longwood Screening Facility, Harvard Medical School, 2010).
In all, about 52,000 compounds went through this assay and about 1,700 (3.3%) were called active. Rule as the data show it: active = survival mostly below about 52% (no sharp cut-off); inactive = mostly above about 56%. For the sample, actives were picked, then their nearest neighbours and some compounds at random.

tested on: Wild type; assay: growth inhibition of S. aureus wild type versus tarO mutant, primary screen, teichoic acid synthesis inhibitors, RN4220, OD600 (AID 463173); conditions: S. aureus RN4220 wild type/DeltatarO growth, OD600, 18 h, active compounds read low, screened at 18.75 µg/mL (by protocol)

Compound | survival
CCc1nc2ccccc2n1CCCCOc1cccc(C)c1 | 12% (active)
Cc1cc(C)c(Cn2c3ccccc3c3cnn(CC(=O)N4CCCCC4)c(=O)c32)c(C)c1 | 125% (inactive)
COc1ccccc1C(=O)NCCn1cc(SCc2ccccc2Cl)c2ccccc21 | 28% (inactive)
COc1cc2c(cc1NC(=O)C(C)Oc1ccc(Cl)cc1Cl)oc1ccccc12 (stereo not given) | 49% (inactive)
COC(=O)c1ccc(NC(=O)C(=O)NCCc2csc3nc(-c4ccccc4F)nn23)cc1 | 60% (inactive)
COc1nc(C)ccc1-c1noc(-c2ccccc2)n1 | 100% (inactive)
COc1ccc(-c2nnc(SCc3cccc(Cl)c3)o2)cc1 | 13% (active)
Cc1cc(C)n(-c2nc3ccccc3nc2N2CCN(c3cccc(C(F)(F)F)c3)CC2)n1 | 88% (inactive)
Cc1nc(-c2ccc(C)c(S(=O)(=O)N3CCC(C(=O)Nc4ccc(Cl)cc4)CC3)c2)no1 | 121% (inactive)
CCOC(=O)Cc1ccc(NC(=O)NCc2cccn2Cc2ccccc2)cc1 | -6% (active)
O=C(NC1CCCCC1)c1ccco1 | 102% (inactive)
CCN(C(=O)c1ccc2c(c1)N(Cc1cccc(Cl)c1)C(=O)c1ccccc1S2=O)c1ccccc1 (stereo not given) | 0% (active)
CCc1ccc(C2C(C(=O)Nc3ccc(Cl)cc3)=C(C)Nc3ncnn32)cc1 (stereo not given) | 59% (inactive)
NS(=O)(=O)c1cccc(S(N)(=O)=O)c1 | 117% (inactive)
CCc1ccc(NC(=O)CSc2nc3c([nH]c4ccccc43)c(=O)n2-c2ccc(C)cc2)cc1 | 159% (inactive)
COc1ccc(NC(=O)Cn2c(=O)n(CCCCCC(=O)NCc3ccc4c(c3)OCO4)c(=O)c3sccc32)cc1Cl | 89% (inactive)
Clc1ccc(-c2nnn3c2nc(N2CCCCC2)c2ccccc23)cc1 | 45% (inactive)
CCOC(=O)c1cnc2c(C)cc(C)cc2c1Nc1ccccc1OCC | -1% (active)
CCCCN(CCCC)c1ncnc2c1cnn2-c1cccc(C)c1 | 91% (inactive)
CCOc1ccc(C(=O)Nc2ccccc2C(=O)OCc2cc(=O)n3nc(C4CC4)sc3n2)cc1 | 78% (inactive)

Compound | survival
CCC(C(=O)NCCc1ccc(Cl)cc1)n1ccc2cc(S(=O)(=O)N3CCCCC3)ccc21 (stereo not given) | 101% (inactive)
Cc1nc2c(C(=O)NCc3ccccc3Cl)c[nH]n2c(=O)c1Cc1cccc(Cl)c1 | -15% (active)
COc1cc(/C=C(\C#N)c2nc3ccccc3[nH]2)ccc1OCc1cccc(C(F)(F)F)c1 | 66% (inactive)
CCOc1ccc(CCNC(=O)c2cc3c(s2)-c2c(C)cccc2OC3)cc1 | 90% (inactive)
Cc1nc2c(C(=O)NCCc3ccc(Cl)cc3)c[nH]n2c(=O)c1Cc1ccccc1F | -11% (active)
CCOc1cc(C2NC(=O)c3c(sc4c3CCN(C)C4)N2)ccc1OC(=O)c1ccc(Br)cc1 (stereo not given) | 71% (inactive)
Cc1cccc(OC(C)C(=O)N2CCC(c3nc4ccccc4o3)CC2)c1C (stereo not given) | 74% (inactive)
COc1ccc(-c2cc3ccc(O)c(CN4CCCC4)c3oc2=O)cc1 | 124% (inactive)
COc1cc(OC)c(NC(=O)c2cn(C3CCCC3)c(=O)c3c2c2ccccc2n3C)cc1Cl | 80% (inactive)
COc1ccc(-c2cc(C(F)(F)F)nc(SCC(=O)NCCc3ccccc3)n2)cc1 | 140% (inactive)
CC(C)(C)OC(=O)N1CCC(c2c(C(=O)NCc3cccs3)cnn2-c2cccc(F)c2)CC1 | -6% (active)
O=C(C1CCN(c2ncnc3c2nc2n3CCCCC2)CC1)N1CCN(c2ccc(F)cc2)CC1 | -3% (active)
COc1ccc(S(=O)(=O)Nc2ccc(-c3cn4c(C)csc4n3)cc2)cc1 | 78% (inactive)
COc1ccc(-c2nc3sc(CCNS(=O)(=O)c4ccccc4)c(C)n3n2)cc1 | 57% (inactive)
CCC(=O)N1CCc2cc(CNS(=O)(=O)c3cccs3)ccc21 | 89% (inactive)
Cc1nc2ccc(S(=O)(=O)NC(C(=O)NCc3ccccc3Cl)C(C)C)cc2s1 (stereo not given) | 85% (inactive)
CCC(C)Cn1c(COc2ccc(OC)cc2)nc2ccccc21 (stereo not given) | -1% (active)
O=C(CSc1nc2c([nH]c3ccccc32)c(=O)n1-c1ccccc1)N1CCOCC1 | 75% (inactive)
O=C(NCCc1ccc(Cl)cc1)c1ccc(CS(=O)Cc2ccccc2Cl)o1 (stereo not given) | 62% (inactive)
CCOCCCn1c(SCC(=O)OCC)nc2c(sc3ccccc32)c1=O | 136% (inactive)

Compound | survival
CCOc1ccc(C(C)N)cc1 (stereo not given) | 102% (inactive)
COc1ccc(CNCCSc2nnnn2-c2ccccc2)cc1 | 83% (inactive)
Cc1ccc(C)c(N2CCN(c3nc4ccc(C(=O)c5ccccc5)cc4n4cnnc34)CC2)c1 | 100% (inactive)
CN1CCc2nc3sc(C(=O)c4ccc5c(c4)OCO5)c(N)c3cc2C1 | 116% (inactive)
Cc1cc(NC(=O)C(C)(C)Oc2ccc(Cl)cc2)cc(-c2nc3ncccc3o2)c1O | 92% (inactive)
CCc1ccc(CNC(=O)c2sc3ncccc3c2-n2c(C)ccc2C)cc1 | -3% (active)
Cc1ccccc1C(=O)NCc1ccc2c(c1)CCN2C(=O)c1ccccc1 | 71% (inactive)
CCCC(=O)Nc1cccc(-c2nc3ncccc3o2)c1 | 88% (inactive)
COc1ccc(Nc2ncnc3sc4c(c23)CCCC4)cc1 | 73% (inactive)
COc1cccc(NC(c2nnc(-c3ccccc3)o2)c2ccc(F)cc2Cl)c1 (stereo not given) | 56% (inactive)
Cc1ccc(NC(=O)C(=O)NCC(c2cccnc2)N2CCN(Cc3ccccc3)CC2)cc1 (stereo not given) | 85% (inactive)
Cc1ccc(CCNC(=O)c2cc3c(s2)-c2c(C)cccc2OC3)cc1 | 88% (inactive)
COc1ccc(Br)cc1C1Sc2ccccc2NC2=C1C(=O)c1ccccc12 (stereo not given) | 41% (inactive)
COC(=O)c1ccc(NC(=O)C(C)N2Cc3ccccc3C2=O)cc1 (stereo not given) | 53% (inactive)
O=C(O)c1snc2c(=O)[nH]cnc12 | 105% (inactive)
CCc1nn2c(-c3ccccc3OC)ccnc2c1-c1ccccc1 | -12% (active)
CCN(CC)c1cc(C)c2cc(NC(=O)/C=C/c3ccccc3Cl)ccc2n1 | 76% (inactive)
CCCCCOc1ccc(Cn2c(=O)oc3ccc(C)cc32)cc1OC | -6% (active)
NC(=O)CSc1nnc(CNc2ccc(Cl)cc2)n1Cc1ccccc1 | 125% (inactive)
CCC(=O)N1CCc2cc(S(=O)(=O)CCC(=O)N3CCN(c4cccc(C)c4)C(C)C3)ccc21 (stereo not given) | 83% (inactive)
